TRHR enhancer-1 = allosterically enhances the human TRH receptor; TRHR cells, fluo-8 calcium fluorescence, EC20 TRH enhancement; enhancement, % at 2 µM; hit rate 0.66% among 360,000; AID 493056; in the data active = enhancement above about 30%; note: 0% is about no effect
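Enhancer read-out: after compound pinning and an initial kinetic agonist-mode read, an EC20 of TRH (10 nM final) was injected and fluo-8 calcium signal (Ex 480/Em 530) followed at 1 s/cycle for 100 cycles in TRHR-expressing cells.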
TRHR agonist-1 = agonists of human TRH receptor; P34981; TRHR cells, calcium flux fluo-8, FDSS agonist mode; activation, % at 2 µM; hit rate 0.18% among 360,000; in the data active = activation above about 30%; note: 0% is about no effect
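Read-out: compound-evoked intracellular calcium rise in TRHR cells, fluo-8 dye, kinetic FDSS fluorescence at 1 s/cycle following a 10-cycle baseline. Cells cultured overnight before dye loading (30 min–1.5 h, RT).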
D1 antag = blocks dopamine activation of the human D1 receptor; P21728; HEK293 TREx D1 cells, calcium flux, dopamine EC80; active compounds read low; activity change, negative = inhibition, % at 10 µM; hit rate 3.2% among 360,000; AID 504652; in the data active = activity change below about -30%; note: % is set by controls: 0 for no effect and ±100 for the full control effect
Target sequence (P21728 whole entry, looked up): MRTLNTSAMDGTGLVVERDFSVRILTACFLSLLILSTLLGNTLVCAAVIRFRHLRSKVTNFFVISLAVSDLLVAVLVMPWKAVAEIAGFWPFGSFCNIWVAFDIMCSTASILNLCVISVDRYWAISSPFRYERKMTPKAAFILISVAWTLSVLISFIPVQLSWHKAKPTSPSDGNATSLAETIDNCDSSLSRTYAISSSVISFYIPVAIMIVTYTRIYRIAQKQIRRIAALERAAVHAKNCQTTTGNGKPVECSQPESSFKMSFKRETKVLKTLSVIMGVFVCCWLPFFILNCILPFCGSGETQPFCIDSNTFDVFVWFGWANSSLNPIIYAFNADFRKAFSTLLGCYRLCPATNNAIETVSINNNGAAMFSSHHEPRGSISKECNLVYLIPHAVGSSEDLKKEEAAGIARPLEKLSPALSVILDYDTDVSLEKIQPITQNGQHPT
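Inducible Hek293 Trex D1 cells (tetracycline, overnight, 30 C). Calcium dye 30–90 min RT. Antagonist mode: EC80 dopamine added after 180 s compound read.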
D1 potentiator = human D1 dopamine receptor positive modulation | P21728 | HEK293 TREx D1 cells, calcium flux, dopamine EC20 potentiation | potentiation, % at 10 µM | hit rate 0.036% among 360,000; in the data active = potentiation above about 30%; note: 0% is about no effect
D1 agonist = agonists of human D1 dopamine receptor; HEK293 T-REx D1 cells, calcium flux, agonist mode; activation, % at 2 µM; AID 504660; hit rate 1% among 360,000; in the data active = activation above about 30%; note: 0% is about no effect
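Inducible HEK293 T-REx D1 cells, force-coupled to calcium signalling, were plated at 4000 cells/well with tetracycline and held overnight at 30 C. After no-wash calcium dye loading, compound-evoked calcium rise over 180 s flagged agonists.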
GRP78 ERSR act = inducers of ER stress response in human glioma cells; U87-MG GRP78 promoter luciferase reporter, 16 h; hit rate 0.02% among 420,000; Potency, µM, inactives show top-dose activation, usual class: activators; AID 602332; note: potency is the fitted concentration of half-maximal effect; series mostly up to about 76 µM; % of control where 0% means no effect; nearly all actives have a fitted effect of over 35% in size
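Stably transfected U87-MG human glioma cells carrying a GRP78-based luminescent sensor were seeded at 1000 cells/well, pin-dosed with compounds and incubated 16 h. Luciferase reagent was then added, and end-point luminescence was read after 10 min at room temperature.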
TRHR enhancer-2 = confirmation of human TRH receptor allosteric enhancers; shares compounds with TRHR enhancer-1; TRH receptor cell assay, enhancer confirmation qHTS; activity change, negative = inhibition, % at 46.1 µM; 970 tested, under 10 active; AID 493076;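 note: compound effect scored on response to added TRH at EC20 of 10 nM; 0% is about no effect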
TRHR agonist-2 = human TRH receptor agonism confirmation; hit rate 8% among 970; Potency, µM (doses to about 46.1 µM), for the others: at the top dose activation, actives largely listed as activators; TRHR-expressing cells, agonist activation read-out; shares compounds with TRHR enhancer-1; note: potency is the fitted concentration of half-maximal effect; 0% is about no effect; nearly all actives have a fitted effect of over 75% in size
Active calls of the source: *; ? = inconclusive; . = not tested or not shown. In the library only some 4% were active in any assay of this set; here they are far more common. Unless noted, calls come from the whole dose curve; as a rule, active = well fitted curve in the direction sought with a large enough effect; inconclusive = small, poorly fitted or top-dose-only effect, or another doubt; inactive = no such curve, though single readings can be large; an effect the other way counts as inactive or inconclusive.

SMILES	TRHR enhancer-1	TRHR agonist-1	D1 antag	D1 potentiator	D1 agonist	GRP78 ERSR act	TRHR enhancer-2	TRHR agonist-2
CC(=O)Nc1ccc(NC(=O)C2CCN(c3cnccn3)CC2)cc1	-2	1	3	2	0	-1%	.	.
COC(=O)c1[nH]c2ccc(Cl)cc2c1NC(=O)CN1CCc2cc(OC)c(OC)cc2C1	-8	0	-6	-2	1	-5%	.	.
COc1ccccc1NS(=O)(=O)c1cccc(C(=O)N/N=C/c2c(C)nn(-c3ccccc3)c2N2CCCC2)c1	1	27	14	-1	3	-3%	5	-1%
COC(=O)c1cc(S(=O)(=O)N2CCN(c3cccc(C)c3C)CC2)c[nH]1	48*	0	-3	-20	8	-1%	-7	-1%
CN(Cc1ccccc1)C(=O)Nc1ccccc1	-3	1	2	-7	2	-5%	.	.
CCC(C(=O)Nc1ccc(C)cc1)c1ccccc1 (configuration not stated)	0	2	11	0	12	-4%	.	.
Cc1c(NC(=O)C(C)OC(=O)c2c3c(nc4ccccc24)CCC3)c(=O)n(-c2ccccc2)n1C (configuration not stated)	49*	-1	-7	3	1	-3%	-6	-1%
COc1ccc(OCC(=O)Nc2ccc(N3CCOCC3)cc2)cc1	-5	0	-3	-1	1	-3%	.	.
CC(=O)Nc1ccc(S(=O)(=O)N2CCN(C(=O)Cc3ccccc3)CC2)cc1	-4	0	-13	-5	1	-4%	.	.
CCOc1ccc(NC(=O)Nc2nc3ccc(S(C)(=O)=O)cc3s2)cc1	58*	1	-2	1	0	0%	-1	-1%
CC1(C)CC2CC(C)(CN2S(=O)(=O)c2ccc(C(=O)Nc3ccc(S(=O)(=O)N4CCOCC4)cc3)cc2)C1 (configuration not stated)	-6	2	22	3	5	-4%	.	.
O=C(Cn1cncc1-c1ccc([N+](=O)[O-])cc1)Nc1cccc2ccccc12	-1	0	4	-5	0	-4%	.	.
CC(=O)Nc1cc(NC(C)=O)c(N=Nc2ccccc2)cc1C	63*	0	6	-1	1	6%	-3	2%
COc1cccc(CNC(=O)c2cccc(NC3=NC4CS(=O)(=O)CC4S3)c2)c1 (configuration not stated)	2	0	3	-1	4	-7%	.	.
CC[C@H](C)[C@@H](C(=O)NCCCCCCCCCCC(=O)N1CCN(C(=O)OC(C)(C)C)CC1)n1cc(CCCCN=C(NC(=O)OC(C)(C)C)NC(=O)OC(C)(C)C)nn1	1	0	13	-10	6	.	.	.
O=c1[nH]c(N2CCN(Cc3ccccc3)CC2)nc2c1CCC2	41*	-1	-2	-4	2	3%	-3	-1%
Cc1cn2c(=O)cc(COC(=O)c3cccc(NC(=O)COc4ccccc4C)c3)nc2s1	-1	0	5	0	-1	1%	.	.
CC(=N/O)/C(C)=N\NC(=O)c1ccccn1	60*	0	-2	-2	2	2%	1	0%
CCCc1nnc(SCc2ccc(OCC)cc2)n1N	0	0	-5	4	4	-5%	.	.
CCn1c(SCC(=O)Nc2cccc(C(C)=O)c2)nnc1C(C)C	-4	39*	1	3	3	-2%	-4	-1%
Cc1ccc(OCc2cc(C(=O)N(C)Cc3cnn(-c4ccccc4C)c3)no2)cn1	43*	-1	-14	4	8	1%	-6	0%
COc1ccc(-c2cc(C(F)F)nc(-n3nc(C)cc3C)n2)cc1	53*	-1	-60*	-14	6	-5%	-9	2%
Cc1nnc(SCC(=O)c2c(N)n(Cc3ccccc3)c(=O)n(C)c2=O)n1C	3	1	20	-1	3	4%	.	.
CCOC(=O)/C(C#N)=C(C)/C=C1\Sc2ccccc2N1CC	-5	33*	10	-6	45*	-1%	7	21µM*
Cc1ccc(-c2cc(C(F)F)n3ncc(C(=O)NN4CCCCC4)c3n2)cc1	-4	-1	-9	3	1	-2%	.	.
SMILES	TRHR enhancer-1	TRHR agonist-1	D1 antag	D1 potentiator	D1 agonist	GRP78 ERSR act	TRHR enhancer-2	TRHR agonist-2
CCOC(=O)c1cc([N+](=O)[O-])sc1NC(=O)c1ccc(S(=O)(=O)N2CC3(C)CC2CC(C)(C)C3)cc1 (configuration not stated)	-16	37*	-4	-5	7	-2%	-2	?
N#Cc1ccc(COc2cccnc2[N+](=O)[O-])cc1	-8	0	-7	-7	2	0%	.	.
CN(C)/C=C1/C(=O)N(c2ccc([N+](=O)[O-])cc2)N=C1c1ccccc1	12	-1	-8	-3	12	.	.	.
O=C(NCc1cn(-c2ccccc2)nc1-c1ccccc1)c1ccc([N+](=O)[O-])cc1	44*	1	-9	-1	1	4%	-7	-1%
NC(=O)c1c(NC(=O)Cc2ccccc2)sc2c1CCN(Cc1ccccc1)C2	-2	2	10	0	7	-3%	.	.
COc1ccc(-c2cc(C(F)(F)F)c3c(n2)sc2c(O)cc(=O)[nH]c23)c(OC)c1	8	34*	-15	-2	42*	-7%	4	?
O=C(NNC(=O)c1n[nH]c2ccccc12)c1ccccc1	49*	0	-6	2	5	2%	?	7%
Cc1cccc(C(=O)Nc2cccc(C(=O)N/N=C/c3cccc(C)n3)c2)c1	0	-1	-14	-3	0	3%	.	.
COc1ccc(N=C2O/C(=C/c3sc(=S)n(CC4CCCO4)c3O)N=C2C#N)cc1 (configuration not stated)	43*	2	2	11	3	-3%	-3	4%
COC(=O)c1[nH]c2ccccc2c1NS(=O)(=O)c1ccc(F)c(C)c1	44*	0	-48*	-7	1	-3%	-8	0%
CCC(CC)C(=O)Nc1ccc(C)cc1O	-11	-1	-17	-3	4	0%	.	.
CS(=O)(=O)N(CC(=O)N/N=C/c1cccc2c1OCCO2)c1ccccc1Br	3	0	-26	-10	2	-7%	.	.
CCCCc1c(O)nc(SCC(=O)NCCc2ccc(OC)c(OC)c2)[nH]c1=O	41*	0	-1	-4	1	-7%	9	1%
Cc1cc(C)c(NC(=O)CSc2nc(COc3ccccc3)nc3ccccc23)c(C)c1	-3	-1	4	0	5	-5%	.	.
